These results are taken from PubChem BioAssay.

The subject of test [1] is XIP peptide (Xip251-270) binding. The experiment in a line: small-molecule binders of XIP peptide, primary screen, biochemical, small-molecule microarray, fluorescence 635/667 nm, 0.1 µg/mL protein (AID 1182). The conditions noted are these: fluorescent protein binding, 635 nm, higher = more signal, called active from +8 up or from −8 down.
In test [2] the test system is XIP peptide (Xip251-270). Briefly: small-molecule binders of XIP peptide, primary screen, biochemical, small-molecule microarray, fluorescence 635/667 nm, 0.5 µg/mL protein (AID 1183). The conditions noted are these: small-molecule microarray binding, fluorescence 635 nm; higher = more signal.
The nature of test [3]: Plasmodium falciparum growth inhibition, primary screen, strain 3D7, DAPI fluorescence, 100 nL (AID 1184).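 Also: parasites grown inside human red blood cells in medium with human serum.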 As to conditions: P. falciparum 3D7 growth, 3 d, higher = more signal.
For test [4], the target named is Homeobox protein Hox-A13 (Mus musculus) (UniProt Q62424). Briefly: inhibitors of HoxA13-DNA binding, primary screen, biochemical, fluorescence polarization, labeled oligonucleotide (AID 1185). As to conditions: 15 min, higher = more signal, called active from +8 up or from −8 down.
Homeobox protein Hox-A13 (Mus musculus), sequence (Q62424 whole entry, looked up): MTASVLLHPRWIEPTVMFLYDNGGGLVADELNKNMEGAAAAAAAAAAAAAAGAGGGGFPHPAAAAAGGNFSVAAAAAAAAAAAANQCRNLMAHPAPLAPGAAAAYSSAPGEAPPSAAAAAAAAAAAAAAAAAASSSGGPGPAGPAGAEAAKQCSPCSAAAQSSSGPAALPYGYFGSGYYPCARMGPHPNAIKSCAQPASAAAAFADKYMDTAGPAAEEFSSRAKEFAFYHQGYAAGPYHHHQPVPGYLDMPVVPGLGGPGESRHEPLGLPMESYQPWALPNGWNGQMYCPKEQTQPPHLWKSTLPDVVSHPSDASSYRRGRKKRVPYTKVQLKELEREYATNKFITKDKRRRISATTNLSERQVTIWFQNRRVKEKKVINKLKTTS
The nature of test [5]: inhibitors of hydroxyurea-induced Chk1 phosphorylation, primary screen, imaging, HeLa, phospho-Chk1 antibody, percent positive cells (AID 1186). The conditions noted are these: hydroxyurea-induced phospho-Chk1 immunofluorescence imaging, higher = more signal.
Test [6] is described as follows: inhibitors of hydroxyurea-induced Chk1 phosphorylation, primary screen, imaging, HeLa, phospho-Chk1 nuclear intensity (AID 1187). As to conditions: hydroxyurea-induced phospho-Chk1 immunofluorescence imaging, higher = more signal.

Activity calls are given as the source filed them. Unless noted, no rule for the calls is given here.

For the molecule `O=C1OCCC=C[C@H]2OC34C=CCN(Cc5ccccc5)C(=O)[C@H]3N(CCCCCO)C(=O)[C@@H]4C12` (some centres not stated), the composite z-score in test [1] was 1.16 (inactive); in test [2] it was -0.0335. The z-score in test [3] is 0.0195; in test [4], -4.46 (inactive); in test [5], -0.218 (inactive); in test [6] it was 0.534 (inactive).
For `COC(=O)c1ccc(C23CC2(C(NP(=O)(c2ccccc2)c2ccccc2)c2ccccc2)C3)cc1` (configuration not stated), the composite z-score in test [1] was 0.946 (inactive); in test [2], 0.474. Moreover, the z-score was -1.35 in test [3], -3.76 (inactive) in test [4], -1.54 (inactive) in test [5] and -1.34 (inactive) in test [6].
Turning to `CN(C)CCCNC(=O)[C@@]1(Cc2ccccc2I)c2ccccc2C(=O)N(Cc2ccccc2C(F)(F)F)[C@H]1c1ccc(CO)cc1`, the composite z-score in test [1] is 0.165 (inactive); in test [2], 0.514. Also, the z-score in test [3] was -1.83; in test [4], -2.47 (inactive); in test [5], -0.239 (inactive); in test [6], -0.347 (inactive).
Take `[N-]=[N+]=NCc1ccccc1[C@@H]1OC(c2ccc(OCCCO)cc2)=N[C@]1(Cc1ccccc1)C(=O)N1CCCCC1`: the composite z-score in test [1] was 0.34 (inactive); in test [2], 0.654. For the same molecule, the z-score in test [3] was -2.23; in test [4], -3.35 (inactive); in test [5], -0.837 (inactive); in test [6], -0.726 (inactive).
`COC(=O)[C@@]1(Cc2ccc(OC)cc2)[C@H]2c3cc(C(=O)N4CCCC4)n(CCc4c[nH]c5cc(F)ccc45)c3C[C@H]2CN1C(=O)c1ccccc1`: the composite z-score was 1.31 (inactive) in test [1] and 0.687 in test [2]. Also, the z-score in test [3] is -1.66; in test [4], 0.828 (inactive); in test [5], 0.527 (inactive); in test [6], 0.598 (inactive).
On to `COCC1=C2[C@@H](CCc3ccccc3)OB(O)C[C@@H]2[C@@H]2C(=O)N(Cc3ccccc3)C(=O)[C@@H]2C1`, for which the composite z-score in test [1] is -0.653 (inactive); in test [2], -0.538. Besides, the z-score in test [3] is 1.22; in test [4], -7.4 (inactive); in test [5], 0.141 (inactive); in test [6], 0.381 (inactive).
On to `COC(=O)[C@@]1(Cc2ccc(F)cc2)[C@H]2c3cc(C(=O)N4CCCC4)n(Cc4cccc5ccccc45)c3C[C@H]2CN1C(=O)c1ccccc1`, for which the composite z-score was 0.702 (inactive) in test [1] and 0.0322 in test [2]. The z-score was -1.74 in test [3], -4.87 (inactive) in test [4], -0.704 (inactive) in test [5] and -0.576 (inactive) in test [6].
For `C=CCC(OC(C)=O)[C@@H]1[C@@H](N(Cc2cc3ccccc3o2)C(=O)c2ccc(C)cc2)c2cc(OCCCO)ccc2N1C(=O)c1ccc2ccccc2c1` (some centres not stated), the composite z-score was -0.014 (inactive) in test [1] and -0.152 in test [2]. The z-score was -0.585 in test [3], -1.33 (inactive) in test [4], -0.252 (inactive) in test [5] and 0.0758 (inactive) in test [6].
Consider `COC(=O)[C@@]1(Cc2ccc(F)cc2)[C@H]2c3cc(C(=O)N(C)C)n(CCc4ccccn4)c3C[C@H]2CN1C(=O)c1ccccc1`, for which the values for the composite z-score in test [1] and in test [2] were 0.258 (inactive) and 0.234, respectively. Also, the z-score was -1.21 in test [3], -2.89 (inactive) in test [4], -0.0308 (inactive) in test [5] and 0.288 (inactive) in test [6].
Consider `CC=CC(O)C1C=CC2C(=O)N(c3ccccc3)C(=O)C2N1Nc1ccc(C(C)C)cc1` (configuration not stated), for which the values for the composite z-score in test [1] and in test [2] were 0.213 (inactive) and 0.766, respectively. Moreover, the z-score is -0.747 in test [3], -2.24 (inactive) in test [4], 0.55 (inactive) in test [5] and 0.538 (inactive) in test [6].
In the case of `COCCOC(=O)N1C(=O)[C@@]2(c3cc(C#CCNC(N)=O)ccc31)[C@H](C(=O)N1CCN(c3ncccn3)CC1)[C@H]1C(=O)O[C@H](c3ccccc3)[C@H](c3ccccc3)N1[C@@H]2c1ccccc1OCCO`, the composite z-score in test [1] is 1.56 (inactive); in test [2], 0.588. Moreover, the z-score in test [3] is -2.4; in test [4] it was -1.39 (inactive); in test [5], 0.197 (inactive); in test [6], 0.886 (inactive).
Consider `NC(=O)NCC#Cc1ccc2c(c1)[C@]1(C(=O)N2)[C@H](C(=O)N2CCCCCCC2)[C@H]2C(=O)O[C@H](c3ccccc3)[C@H](c3ccccc3)N2[C@@H]1c1ccc(OCCO)cc1`, for which the composite z-score in test [1] was 0.98 (inactive); in test [2] it was 0.246. Also, the z-score in test [3] was -0.922; in test [4], -15.8 (active); in test [5], 0.109 (inactive); in test [6] it was 0.309 (inactive).
As to `CCCC[C@@H]1C[C@H]1[C@@H](NC(=O)c1ccc(-c2ccccc2)cc1)c1ccc(-c2ccccc2)cc1`, the composite z-score in test [1] was 0.0014 (inactive); in test [2], -0.532. Besides, the z-score in test [3] is -1.05; in test [4], -1.24 (inactive); in test [5], 0.558 (inactive); in test [6], 0.394 (inactive).
In the case of `CC(C)C[C@@H]1NC(=O)[C@H]2C[C@@H](C(=O)NCCCCCNC(=O)CS)[C@@H](c3cccc(OCCO)c3)N2C1=O`, the composite z-score is 1.38 (inactive) in test [1] and 0.713 in test [2]. The z-score in test [3] was -0.159; in test [4], -3.89 (inactive); in test [5], -0.351 (inactive); in test [6], 0.184 (inactive).
In the case of `CCOC(=O)C1=CCC(c2ccc([N+](=O)[O-])cc2)N(S(=O)(=O)c2ccc(C)cc2)C1` (configuration not stated), the values for the composite z-score in test [1] and in test [2] were -0.15 (inactive) and 0.27, respectively. The z-score was -1.3 in test [3], -1.24 (inactive) in test [4], -0.021 (inactive) in test [5] and 0.144 (inactive) in test [6].
As to `COC(=O)[C@@]1(Cc2ccccc2N=[N+]=[N-])COC(c2ccc(OCCCO)cc2)=N1`, the composite z-score in test [1] is 1.25 (inactive); in test [2], 0.66. Besides, the z-score in test [3] is -0.82; in test [4], -5.06 (inactive); in test [5] it was 0.428 (inactive); in test [6], 0.135 (inactive).
Turning to `O=C1C[C@@](C(=O)NC2CC2)(c2ccc([N+](=O)[O-])cc2)[C@@H](c2ccc(CO)cc2)N1CC12CC3CC(CC(C3)C1)C2`, the composite z-score was -0.181 (inactive) in test [1] and 0.611 in test [2]. In addition, the z-score was -0.909 in test [3], -5.08 (inactive) in test [4], -0.635 (inactive) in test [5] and -0.617 (inactive) in test [6].
